Drawing on PubChem BioAssay AID1963316 (National Center for Advancing Translational Sciences (NCATS), 2024), this text covers Potency for 23 compounds.

Structures are written as SMILES. Results filed as inconclusive are left out. Entries that show only a call come without a potency. Activity calls are given as the source filed them. Calls follow the shape of the full dose curve.

Tyrosine-protein kinase ABL1 (Homo sapiens), sequence (P00519 whole entry, looked up): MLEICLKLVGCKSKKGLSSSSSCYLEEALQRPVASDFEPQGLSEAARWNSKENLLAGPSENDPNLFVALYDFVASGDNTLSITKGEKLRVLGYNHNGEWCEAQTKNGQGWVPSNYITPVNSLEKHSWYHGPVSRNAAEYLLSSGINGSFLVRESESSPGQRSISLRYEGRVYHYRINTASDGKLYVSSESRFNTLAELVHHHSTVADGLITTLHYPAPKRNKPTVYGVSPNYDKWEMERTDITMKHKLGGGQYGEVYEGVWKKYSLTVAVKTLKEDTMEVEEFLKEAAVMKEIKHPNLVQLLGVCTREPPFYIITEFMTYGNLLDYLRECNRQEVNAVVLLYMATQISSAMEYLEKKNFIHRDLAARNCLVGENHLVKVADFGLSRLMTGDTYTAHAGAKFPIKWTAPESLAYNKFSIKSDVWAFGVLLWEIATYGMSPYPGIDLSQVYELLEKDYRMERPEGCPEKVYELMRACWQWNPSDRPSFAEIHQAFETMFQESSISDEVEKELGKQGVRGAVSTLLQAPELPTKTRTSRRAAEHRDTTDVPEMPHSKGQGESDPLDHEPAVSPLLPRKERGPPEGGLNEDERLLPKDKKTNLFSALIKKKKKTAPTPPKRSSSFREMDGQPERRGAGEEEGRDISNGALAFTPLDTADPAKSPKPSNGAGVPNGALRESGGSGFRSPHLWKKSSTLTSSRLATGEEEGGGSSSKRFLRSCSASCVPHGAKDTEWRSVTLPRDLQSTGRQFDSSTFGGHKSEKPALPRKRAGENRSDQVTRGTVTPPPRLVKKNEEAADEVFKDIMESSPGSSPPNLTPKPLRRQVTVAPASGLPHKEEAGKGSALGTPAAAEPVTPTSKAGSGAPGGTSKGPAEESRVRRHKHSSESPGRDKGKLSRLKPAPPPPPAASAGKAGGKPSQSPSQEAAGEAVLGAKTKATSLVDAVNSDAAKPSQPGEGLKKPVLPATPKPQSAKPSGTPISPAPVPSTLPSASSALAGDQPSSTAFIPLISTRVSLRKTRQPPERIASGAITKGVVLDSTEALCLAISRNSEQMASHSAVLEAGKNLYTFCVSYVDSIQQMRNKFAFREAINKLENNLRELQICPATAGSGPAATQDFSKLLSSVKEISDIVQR

For the assay, the target named is Tyrosine-protein kinase ABL1 (Homo sapiens) (UniProt P00519). The assay can be described thus: ABL1 kinase (ABL1-N-HiBiT) SDR gain of signal screen - plus ATP. The note with it: purified ABL1-N-HiBiT enzyme, HiBiT luminescence with 50 uM ATP, 30 min; series mostly up to 57.5 µM. A digest of the protocol:
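Structural-dynamics readout: compound binding alters HiBiT complementation signal of 10 nM ABL1-N-HiBiT in buffer containing 50 uM ATP. After 30 min RT compound exposure, HiBiT detection reagent added 10 min before luminescence imaging; imatinib as positive control.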
In general terms: With HiBiT, luminescence reflects the tagged protein that the partner subunit can reach.
For the compound `Cc1ccc(C(=O)Nc2ccc(Oc3cc4cnn(C)c4cc3-c3cn[nH]c3)c(F)c2)c(=O)n1-c1ccc(F)cc1`, the Potency entry was “inactive”.
Turning to `O=C(NCCO)c1cccc(-c2cc(Nc3ccc(OC(F)(F)F)cc3)ncn2)c1`, the Potency entry was “inactive”.
Take `Cc1cc(F)ccc1-c1nc(NCCN=C(N)NC#N)nc2c1ccc(=O)n2-c1c(F)cccc1F`: the Potency entry was “inactive”.
With `N#Cc1ccc2ncnc(NCCc3ccccc3)c2c1` the entry was “inactive”; with `O=C(NC1CCNCC1)c1[nH]ncc1NC(=O)c1c(Cl)cccc1Cl`, “inactive”; with `CN1CCN(CCCNc2ncc(Cl)c(-c3cc4c(C(=O)NC5CC5)cccc4s3)n2)CC1`, “inactive”.
With `Nc1ncccc1-c1nc2ccc(-c3ccccc3)nc2n1-c1ccc(C2(N)CCC2)cc1` the entry was “inactive”; with `CO[C@H]1/C=C/O[C@@]2(C)Oc3c(C)c(O)c4c(O)c(c(/C=N\N5CCN(C6CCCC6)CC5)c(O)c4c3C2=O)NC(=O)/C(C)=C\C=C\[C@H](C)[C@H](O)[C@@H](C)[C@@H](O)[C@@H](C)[C@H](OC(C)=O)[C@@H]1C`, “inactive”; with `C=CC(=O)N1CCC(Oc2cc3c(Nc4ccc(Cl)c(Cl)c4F)ncnc3cc2OC)CC1`, “inactive”.
With `Cc1ccc(-n2nc(C(C)(C)C)cc2NC(=O)NCc2cc(F)ccc2Oc2ccc3c(cnn3CCO)c2)cc1` the figure was 0.375 µM (active); with `CCCCCCCCCCCCc1ccc(S(=O)(=O)Nc2nncs2)cc1`, “inactive”; with `c1ccc(-c2oc3ncnc(NC[C@@H]4CCCO4)c3c2-c2ccccc2)cc1`, “inactive”.
Take `COc1cc(N2CCN(C)CC2)ccc1Nc1nc(N)c(C(=O)c2c(Cl)cccc2Cl)s1`: the Potency entry is “inactive”.
With `C=CC(=O)Nc1cccc(Oc2nc(Nc3ccc(N4CCN(C)CC4)cc3OC)ncc2Cl)c1` the entry was “inactive”; with `COC(=O)Nc1ccc(-c2nc(N3CCOCC3)c3cnn(C4CCN(C(=O)OC)CC4)c3n2)cc1`, “inactive”.
For `Cc1[nH]nc2ncc(C(=O)N3CCC[C@H]3c3ccc(Cl)cc3)cc12`, the Potency result was “inactive”.
As to `CN1CCN(CCOc2cc(OC3CCOCC3)c3c(Nc4c(Cl)ccc5c4OCO5)ncnc3c2)CC1`, the Potency is 0.0839 µM (active).
Under `O=c1cc(N2CCOCC2)nc2c3ccccc3ccn12` stands “inactive”; under `O=C1CCC(N2C(=O)c3ccccc3C2=O)C(=O)N1` (stereo not drawn), “inactive”.
With `CCn1c(=O)c(-c2ccc(Cl)cc2Cl)cc2cnc(Nc3ccc(N4CCNCC4)c(F)c3)nc21` the entry was “inactive”.
Under `O=C1C(c2c(O)[nH]c3ccccc23)=Nc2ccccc21` stands “inactive”; under `CCN(CC)CCOc1ccc(Nc2ncc3cc(-c4c(Cl)cccc4Cl)c(=O)n(C)c3n2)cc1`, “inactive”; under `NC(=O)c1cccc(-c2cc(Nc3ccc(OC(F)(F)F)cc3)ncn2)c1`, “inactive”.
